From PubChem BioAssay
BAZ2B inh: blocks human BAZ2B. Potency, µM (titrated, usually from 114 µM), inactives show at the highest dose activity change, negative = inhibition, most hits filed as inhibitors. AID 504333. 4.4% of 360,000 active. Q9UIF8. AlphaScreen BAZ2B-H3K14Ac peptide displacement; note: potency is the fitted concentration of half-maximal effect; % is set by controls: 0 for no effect and ±100 for the full control effect; nearly all actives have a fitted effect of over 60% in size
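AlphaScreen displacement: compounds (up to 110uM) incubated 30 min at room temperature with a preformed 50 nM BAZ2B/50 nM biotinylated H3K14Ac peptide complex in PBS pH 7.4 with Tween-20. Donor and acceptor beads at 10 ug/mL final added, 20 min light-protected before reading.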
Six1-Eya2 inh: blocks human Six1 binding to Eya2; 0.56% of 360,000 active; AlphaScreen GST-Six1/His-Eya2 binding, biochemical; hits give low values; activity change, % (no concentration beside the values); in the data active = activity change below about -65%; inconclusive = mostly about -30% to -63%; note: % is set by controls: 0 for no effect and ±100 for the full control effect
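Homogeneous AlphaScreen proximity assay pairing GST-Six1 with His-tagged Eya2 (added as 5X mix: 250 nM and 500 nM) in 50 mM Tris pH 8.0, 300 mM NaCl, 1 mM TCEP. Glutathione donor and nickel acceptor beads; 1 h, 37 °C, dark.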
G9a inh: inhibitors of human histone lysine methyltransferase G9a; G9a H3K9 monomethylation, AlphaScreen, 2 h; Potency, µM (doses to about 102 µM), without a hit: top-dose activity, negative = inhibition, usual class: inhibitors; 8.8% of 350,000 active; AID 504332; note: potency is the fitted concentration of half-maximal effect; % is set by controls: 0 for no effect and ±100 for the full control effect; nearly all actives have a fitted effect of over 75% in size
Target sequence (Q96KQ7 913-1193 limits assumed): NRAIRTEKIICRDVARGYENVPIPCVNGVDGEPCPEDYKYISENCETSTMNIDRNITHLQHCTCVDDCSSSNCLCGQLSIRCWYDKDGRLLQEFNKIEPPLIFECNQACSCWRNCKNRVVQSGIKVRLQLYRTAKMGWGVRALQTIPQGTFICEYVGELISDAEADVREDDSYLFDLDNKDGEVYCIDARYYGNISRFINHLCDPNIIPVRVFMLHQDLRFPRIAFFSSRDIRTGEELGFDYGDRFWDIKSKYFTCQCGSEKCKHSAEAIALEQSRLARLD
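G9a (20 nM) was preincubated 15 min with compound, then reacted 2 h at room temperature with 500 nM biotin-H3K9 peptide and 20 µM SAM. Monomethyl-H3K9 detected by AlphaScreen using anti-H3K9me1 antibody.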
CtBP-E1A blk: CtBP/E1A binding inhibition | AlphaScreen GST-E1A/His-CtBP binding, 1536-well; hits give low values | activity change, % (concentration not given with the values) | 0.49% of 340,000 active; in the data active = activity change below about -65%; inconclusive = mostly about -30% to -63%; note: % is set by controls: 0 for no effect and ±100 for the full control effect
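Homogeneous bead-based format: GST-tagged E1A captured on glutathione donor beads, His-tagged CtBP on nickel acceptor beads; compounds precede bead addition by 2 h at 37 °C.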
JMJD2A Tudor: JMJD2A Tudor domain (human) inhibition. O75164. AlphaScreen JMJD2A-Tudor / H3K4me3 peptide binding. Potency, µM (top dose mostly 114 µM), for inactives: at the highest dose activity change, negative = inhibition, most hits filed as inhibitors. 4.4% of 390,000 active; note: potency is the fitted concentration of half-maximal effect; % is set by controls: 0 for no effect and ±100 for the full control effect; nearly all actives have a fitted effect of over 50% in size
HP1b chromo inh: inhibitors of HP1-beta chromodomain binding to methylated histone tails; P83916; AlphaScreen HP1-beta / biotin-H3K9me3 peptide binding; Potency, µM (series often up to 114 µM), inactives show at the top dose activity change, negative = inhibition, actives largely listed as inhibitors; 0.56% of 390,000 active; note: potency is the fitted concentration of half-maximal effect; nearly all actives have a fitted effect of over 70% in size
Target sequence (P83916 whole entry, looked up): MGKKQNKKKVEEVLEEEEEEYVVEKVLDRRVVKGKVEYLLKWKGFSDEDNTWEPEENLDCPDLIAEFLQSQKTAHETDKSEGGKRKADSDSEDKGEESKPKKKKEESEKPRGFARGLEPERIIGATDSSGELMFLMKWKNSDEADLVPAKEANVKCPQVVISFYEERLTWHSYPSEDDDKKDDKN
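HP1-beta protein (50 nM final) preincubated 30 min at room temperature with biotinylated H3(1-18)K9me3 peptide (50 nM) in PBS pH 7.4, 0.01% Tween-20, then compound added for 30 min. AlphaScreen streptavidin donor/nickel chelate acceptor beads (10 ug/mL final), 30 min dark, luminescence read.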
* marks the source's active call; other numbers are inactive results; u = inconclusive; x = no result shown; [ ] = remark or other dose. In the library only some 10% were active in any assay of this set; here they are far more common. Unless noted, calls come from the whole dose curve; as a rule, active = well fitted inhibition curve with a large enough effect; inconclusive = small, poorly fitted or top-dose-only effect; inactive = no such curve, though single readings can be large or run the other way.

SMILES	BAZ2B inh	Six1-Eya2 inh	G9a inh	CtBP-E1A blk	JMJD2A Tudor	HP1b chromo inh
O=C(CCl)N1N=C(c2ccco2)CC1c1ccco1 (stereo not given)	44.7µM*	u	50.1µM*	-8.6	44.7µM*	50.1µM*
COc1ccc(NC2CCCN(C(=O)c3ccc(C(C)=O)cc3)C2)cc1 (stereo not given)	-17.0%	-5.1	-10.1%	-1.5	-18.3%	15.9%
O=c1c(-c2cccc(Cl)c2)nc2cncnc2n1C1CC1	x	x	-2.2%[0.501 µM]	x	x	x
COc1cn(-c2ccccc2)nc1C(=O)Nc1ccc(C)cc1Cl	79.4µM*	-4.4	u	2.9	u	23.2%
COc1ccc2c(c1)c(/C=N/Nc1nc3ccccc3[nH]1)c(C)n2C	28.2µM*	u	x	u	u	-11.0%
CCSc1ccc2nnc(-c3ccc(F)cc3)n2n1	-0.3%	-6.3	17.8µM*	-17.0	8.4%	46.8%
O=C1C=C(Nc2ccccc2O)c2ccccc2C1=O	44.7µM*	u	44.7µM*	12.0	u	-38.3%
O=[N+]([O-])c1cc(S(=O)(=O)C(F)(F)F)ccc1Sc1nc2ccccc2[nH]1	u	-4.7	u	-8.4	u	-23.1%
Cc1cc(Cl)ccc1N=c1ssnc1Cl	8.91µM*	-1.0	1.78µM*	-3.5	79.4µM*	22.4µM*
Cc1cc(OCCCn2cnc3ccccc3c2=O)ccc1[N+](=O)[O-]	7.1%	-9.1	4.8%[59 µM]	0.0	2.1%	28.3%
O=C(COC(=O)c1ccc2ncsc2c1)Nc1ncc(Cl)cc1Cl	50.1µM*	-10.8	u	-5.6	u	-18.8%
CCN(c1ccccc1)c1nnc(NC(=O)Nc2cccc(Cl)c2C)s1	-18.1%	x	u	x	-16.6%	18.1%
O=C(Nc1sc2c(c1C(=O)O)CCCC2)C(=O)N1CCOCC1	-30.8%	-0.8	u	1.0	-27.8%	20.4%
CCN(c1ccccc1)c1nnc(NC(=O)Nc2ccc(Br)cc2F)s1	3.2%	x	-43.0%[59 µM]	x	-3.3%	66.0%
CC#C[C@]1(O)CC[C@H]2C3CCC4=CC(=O)CCC4=C3[C@@H](c3ccc(N(C)C)cc3)C[C@@]21C (stereo not given in full)	x	x	2.82µM*	x	x	x
CCc1ccc(NC(=O)CSc2nc(NS(=O)(=O)c3ccccc3)cc(=O)[nH]2)cc1	50.1µM*	-13.1	u	0.6	-13.7%	41.1%
CCS(=O)(=O)Nc1ccc(C2=NN(C(=O)c3ccccc3)C(c3cccs3)C2)cc1 (stereo not given)	79.4µM*	-0.9	28.2µM*	-11.0	-21.6%	33.9%
C=CCn1c(C(CCCC)CC(C)O)n[nH]c1=S (stereo not given)	3.5%	6.4	u	14.9	u	28.9%
O=S(=O)(/C(=C/c1ccc(C(F)(F)F)cc1)c1nc2ccccc2[nH]1)c1ccccc1	-30.3%	-12.0	6.4%[59 µM]	1.5	79.4µM*	-12.1%
CCc1nnc(NC(=O)c2ccc(S(=O)(=O)N(CC)Cc3ccccc3)cc2)o1	50.1µM*	-19.6	-38.0%	-23.5	-18.3%[11.4 µM]	-15.9%
CS(=O)(=O)c1ccc(Sc2nc3ccccc3[nH]2)c([N+](=O)[O-])c1	u	-11.1	u	-11.2	11.2µM*	-5.6%
CCn1cc(C(=O)O)c(=O)c2cc(F)c(N/N=C/c3ccccc3[N+](=O)[O-])cc21	-32.1%	u	22.6%[59 µM]	u	6.2%	21.9%
Cc1cccc(N(C)C(=O)Cn2c(=O)oc3cc(S(=O)(=O)N4CCCCC4)ccc32)c1	-1.4%	x	5.2%[59 µM]	x	-17.5%	7.7%
CCN(C(=O)CSc1nnc2c3ccccc3n(CC)c2n1)C1CCS(=O)(=O)C1 (stereo not given)	-35.9%	-7.9	79.4µM*	-8.7	-27.0%	6.7%
NS(=O)(=O)c1ccc(CCNC(=S)NC2CCCCC2)cc1	-5.8%	6.8	8.8%	0.2	-15.9%	7.2%
COc1ccc(CCN2CC(C(=O)Nc3ccc4c(c3)OCO4)CC2=O)cc1OC (stereo not given)	u	28.0	1.1%[59 µM]	2.0	79.4µM*	u
COc1ccc(C(c2c(O)nc(SC)n(C)c2=O)c2c(O)nc(SC)n(C)c2=O)cc1O	-15.2%	1.8	15.8µM*	-0.9	-4.1%	46.6%
